PubChem BioAssay (Tox21)
Results filed as inconclusive are left out. Activity calls are given as the source filed them. Unless noted, calls follow the shape of the dose curve; as a rule, active = well fitted curve in the direction sought with a large enough effect in the repeat runs; inconclusive = weak or mixed curves; inactive = no such curve, though single readings can be large; an effect the other way counts as inactive or inconclusive.

Key:
[1] = A CellTox Green Cytotoxicity Assay to monitor cytotoxicity in HEK293 cells - 32 hour (AID 1224881); also: nearly all actives have a fitted effect of over 40% in size
Method in brief: (§1)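 HEK293 cells premixed with CellTox Green dye were seeded at 600 cells/well and left 5 h at 37 C/5% CO2 before pin transfer of 23 nL compound in DMSO. Fluorescence from dye bound to dead-cell DNA was read during 40 h treatment.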

[2] = A CellTox Green Cytotoxicity Assay to monitor cytotoxicity in HepG2 cells - 0 hour (AID 1224882); also: nearly all actives have a fitted effect of over 35% in size
Method in brief: (§2)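 HepG2 cells were seeded together with the CellTox Green dye at 600 cells/well, left 5 h at 37 C/5% CO2, then given compounds in DMSO. Fluorescence from dye bound to dead-cell DNA was read repeatedly over 40 h of treatment at 37 C.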

[3] = A CellTox Green Cytotoxicity Assay to monitor cytotoxicity in HepG2 cells - 32 hour (AID 1224883); also: nearly all actives have a fitted effect of over 50% in size
Method in brief: as §2

[4] = A CellTox Green Cytotoxicity Assay to monitor cytotoxicity in HEK293 cells - 8 hour (AID 1224884); also: nearly all actives have a fitted effect of over 35% in size
Method in brief: as §1

[5] = qHTS RealTime-Glo MT Cell Viability Assay in HepG2 cells - 16 hour (AID 1224885); also: nearly all actives have a fitted effect of over 50% in size
Method in brief: (§3)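 HepG2 suspension premixed with RealTime-Glo reagents is plated at 600 cells per well and left 5 h at 37 C/5% CO2. Compounds in DMSO then go in, and bioluminescence reflecting viable cell number is recorded over 40 h.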

[6] = qHTS RealTime-Glo MT Cell Viability Assay in HEK293 cells - 24 hour (AID 1224886); also: top concentration of the series differs between compounds; nearly all actives have a fitted effect of over 50% in size
Method in brief: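 Reads taken at 0, 8, 16, 24, 32 and 40 h from the same wells. HEK293 cells (600/well) carried RealTime-Glo reagents from seeding, with compound added after a 5 h settle at 37 C.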

[7] = qHTS RealTime-Glo MT Cell Viability Assay in HEK293 cells - 8 hour (AID 1224887); also: top concentration of the series differs between compounds; nearly all actives have a fitted effect of over 50% in size
Method in brief: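 HEK293 cells mixed with RealTime-Glo reagents (NanoLuc plus cell-permeant prosubstrate) at 600 cells/well, preincubated 5 h at 37 C/5% CO2, then given 23 nL compound in DMSO. Nonlytic luminescence from viable cells was read at 0, 8, 16, 24, 32 and 40 h.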

[8] = A CellTox Green Cytotoxicity Assay to monitor cytotoxicity in HEK293 cells - 16 hour (AID 1224888); also: nearly all actives have a fitted effect of over 35% in size
Method in brief: as §1

[9] = qHTS RealTime-Glo MT Cell Viability Assay in HepG2 cells - 0 hour (AID 1224889); also: nearly all actives have a fitted effect of over 50% in size
Method in brief: as §3

[10] = A CellTox Green Cytotoxicity Assay to monitor cytotoxicity in HepG2 cells - 8 hour (AID 1224890); also: nearly all actives have a fitted effect of over 45% in size
Method in brief: as §2

[11] = qHTS assay to identify small molecule antagonists of the estrogen receptor alpha (ER-alpha) signaling pathway using the BG1 cell line in the presence of 0.1 nM 17-beta-estradiol - cell viability counter screen (AID 1259241); also: nearly all actives have a fitted effect of over 40% in size
Method in brief: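 Live-cell protease activity (CellTiter-Fluor fluorescence, 30 min) was read in the same wells after VM7Luc4E2 cells had been exposed to compounds with 0.1 nM 17beta-estradiol for 22 hr at 37C.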

[12] = qHTS assay to identify small molecule antagonists of the androgen receptor (AR) signaling pathway using the MDA cell line in the presence of 0.5 nM R1881 - cell viability counter screen (AID 1259242); also: nearly all actives have a fitted effect of over 45% in size
Method in brief: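 MDA-kb2 cells (human breast carcinoma, stably carrying MMTV-luciferase reporter) were exposed to compounds with 0.5 nM R1881 (final) for 16 hr at 37C, 0% CO2; viability then read as live-cell protease fluorescence (CellTiter-Fluor, 30 min) in the same wells.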

[13] = molecular target: Estrogen receptor (Homo sapiens) (UniProt P03372); experiment: qHTS assay to identify small molecule antagonists of the estrogen receptor alpha (ER-alpha) signaling pathway using the BG1 cell line in the presence of 0.1 nM 17-beta-estradiol (AID 1259244); also: nearly all actives have a fitted effect of over 50% in size
Method in brief: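 VM7Luc4E2 cells (endogenous full-length ER-alpha, stable 4xERE-luciferase) were grown 5 days in phenol red-free medium with charcoal-stripped FBS, then exposed 22 h at 37C to compounds plus 0.1 nM (final) 17beta-estradiol; ONE-Glo luminescence read-out.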

[14] = qHTS assay to identify small molecule HDAC inhibitors (AID 1259364); also: nearly all actives have a fitted effect of over 45% in size; also: potency is read from the fitted curve at half-maximal effect; as to activity change, negative = inhibition: top concentration of the series differs between compounds
Method in brief: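 Wild-type HCT-116 cells were plated overnight, exposed to compounds for 2 h at 37 °C, then given HDAC-Glo class I/II luminogenic reagent for 30 min at room temperature before luminescence was read.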

[15] = qHTS assay to identify small molecule HDAC inhibitors - cell viability counter screen (AID 1259365)
Method in brief: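 HCT-116 (wild type), 1,500 cells/well, overnight 37C/5% CO2; compound in DMSO 2hr; CellTiter-Glo 30min RT; luminescence read.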

[16] = qHTS assay to identify small molecule agonists of the sonic hedgehog signaling (Shh) pathway - cell viability counter screen (AID 1259366); also: nearly all actives have a fitted effect of over 50% in size
Method in brief: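 CellTiter-Fluor fluorescence read-out, 1 hr at 37C, added after 23hr compound exposure. Cells: 3T3 Gli1-Luc, an NIH/3T3 clone with stably integrated Gli1-Luc reporter, plated 4hr before compound.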

[17] = qHTS assay to identify small molecule antagonists of the sonic hedgehog signaling (Shh) pathway - cell viability counter screen (AID 1259367); also: nearly all actives have a fitted effect of over 55% in size
Method in brief: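 NIH/3T3-derived Gli1-Luc reporter cells (2,000 per well) rested 4 hr at 37 C, then received DMSO compounds plus conditioned medium. After 23 hr of treatment, CellTiter-Fluor was added for 1 hr at 37C and fluorescence read.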

[18] = qHTS assay to identify small molecule agonists of the sonic hedgehog signaling (Shh) pathway (AID 1259368; calls by dose curve; also: series mostly up to about 92 µM; nearly all actives have a fitted effect of over 15% in size)
Method in brief: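 NIH/3T3-derived 3T3Gli1-Luc cells carrying a stably integrated Gli1 response element–firefly luciferase reporter were plated, left 4 hr at 37 C, then given compounds in DMSO for 24 hr. Luminescence was read 30 min after adding luciferase reagent.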

[19] = qHTS assay to identify small molecule phospholipidosis (PLD) inducers (AID 1259344; active = well fitted curve in the direction sought with a large enough effect; an effect the other way counts as inactive or inconclusive)
Method in brief: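 HepG2 cells on collagen I, attached 4 h at 37 C, were co-treated with compound and LipidTOX Red dye for 24 h at 37 C, then fixed with paraformaldehyde plus Hoechst 33342 and imaged by high-content microscopy for phospholipid accumulation.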

[20] = molecular target: Androgen receptor (Homo sapiens) (UniProt P10275); experiment: qHTS assay to identify small molecule antagonists of the androgen receptor (AR) signaling pathway using the MDA cell line in the presence of 0.5 nM R1881 (AID 1259243); also: nearly all actives have a fitted effect of over 50% in size
Method in brief: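 MDA-kb2 human breast carcinoma cells carrying an MMTV-luciferase reporter (AR- and GR-responsive) were plated, rested 5 hr at 37C, dosed with compounds, then stimulated with 0.5 nM R1881 (final) for 16 hr; luminescence was read after ONE-Glo.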
% is scaled to controls: 0 for no effect and ±100 for the full control effect.

Chain of Androgen receptor (Homo sapiens) (P10275 whole entry, looked up): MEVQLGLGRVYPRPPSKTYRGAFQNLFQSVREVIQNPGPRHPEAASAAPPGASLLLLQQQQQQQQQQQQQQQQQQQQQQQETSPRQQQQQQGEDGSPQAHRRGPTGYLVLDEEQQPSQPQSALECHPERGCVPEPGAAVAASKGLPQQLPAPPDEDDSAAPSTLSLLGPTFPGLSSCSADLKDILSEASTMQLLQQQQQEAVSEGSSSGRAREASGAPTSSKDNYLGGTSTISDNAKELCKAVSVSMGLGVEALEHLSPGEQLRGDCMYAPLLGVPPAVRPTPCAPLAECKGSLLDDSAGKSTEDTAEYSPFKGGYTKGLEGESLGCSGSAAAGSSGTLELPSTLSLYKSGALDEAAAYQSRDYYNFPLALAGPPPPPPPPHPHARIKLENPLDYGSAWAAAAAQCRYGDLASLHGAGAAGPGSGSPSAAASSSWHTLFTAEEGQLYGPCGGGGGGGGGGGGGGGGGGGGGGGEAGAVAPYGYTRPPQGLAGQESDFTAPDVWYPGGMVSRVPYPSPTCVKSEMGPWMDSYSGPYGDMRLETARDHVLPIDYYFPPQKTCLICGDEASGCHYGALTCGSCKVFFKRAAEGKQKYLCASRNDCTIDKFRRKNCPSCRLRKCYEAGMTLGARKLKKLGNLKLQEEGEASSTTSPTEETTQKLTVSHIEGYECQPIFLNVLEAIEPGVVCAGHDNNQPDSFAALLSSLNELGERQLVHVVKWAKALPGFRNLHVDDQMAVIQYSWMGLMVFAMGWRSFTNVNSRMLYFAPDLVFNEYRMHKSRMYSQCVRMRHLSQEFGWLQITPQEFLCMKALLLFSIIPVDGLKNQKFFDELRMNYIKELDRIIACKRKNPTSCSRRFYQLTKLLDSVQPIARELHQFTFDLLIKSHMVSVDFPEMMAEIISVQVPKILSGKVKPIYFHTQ
Chain of Estrogen receptor (Homo sapiens) (P03372 whole entry, looked up): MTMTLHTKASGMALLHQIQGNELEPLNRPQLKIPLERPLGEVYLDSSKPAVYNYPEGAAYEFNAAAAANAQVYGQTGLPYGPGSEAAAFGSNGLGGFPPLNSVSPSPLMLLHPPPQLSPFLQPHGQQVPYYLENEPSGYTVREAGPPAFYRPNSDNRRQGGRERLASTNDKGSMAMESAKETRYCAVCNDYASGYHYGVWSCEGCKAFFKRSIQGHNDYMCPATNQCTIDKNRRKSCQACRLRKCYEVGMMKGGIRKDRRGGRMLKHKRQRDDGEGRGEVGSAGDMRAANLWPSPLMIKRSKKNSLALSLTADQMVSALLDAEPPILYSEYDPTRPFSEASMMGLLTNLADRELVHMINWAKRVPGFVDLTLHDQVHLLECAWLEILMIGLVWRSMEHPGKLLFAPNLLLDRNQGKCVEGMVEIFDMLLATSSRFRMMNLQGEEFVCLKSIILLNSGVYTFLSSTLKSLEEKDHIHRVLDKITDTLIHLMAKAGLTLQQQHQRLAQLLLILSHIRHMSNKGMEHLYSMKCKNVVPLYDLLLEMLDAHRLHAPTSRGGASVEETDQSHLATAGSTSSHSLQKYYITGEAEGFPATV

CC1CN1P(=O)(N1CC1C)N1CC1C (stereo unspecified)
inactive: Potency [1] | outcome [2] | Potency [3] | Potency [4] | Potency [5] | Potency [6] | Potency [7] | Potency [8] | Potency [9] | Potency [10] | outcome [11] | outcome [12] | Potency [13] | Potency [14] | outcome [15] | Potency [16] | Potency [17] | outcome [18]

CCOc1nc(C(Cl)(Cl)Cl)ns1
inactive: Potency [1] | outcome [2] | Potency [3] | Potency [4] | Potency [5] | Potency [6] | Potency [7] | Potency [8] | Potency [9] | Potency [10] | outcome [11] | outcome [12] | Potency [13] | Potency [14] | outcome [15] | Potency [16] | Potency [17] | outcome [18]

O=NN1CCN(N=O)CC1
inactive: Potency [1] | outcome [2] | Potency [3] | Potency [4] | Potency [5] | Potency [6] | Potency [7] | Potency [8] | Potency [9] | Potency [10] | outcome [11] | outcome [12] | Potency [13] | Potency [14] | outcome [15] | Potency [16] | Potency [17]

NC1=NC(=O)C(c2ccccc2)O1 (stereo unspecified)
inactive: Potency [1] | outcome [2] | Potency [3] | Potency [4] | Potency [5] | Potency [6] | Potency [7] | Potency [8] | Potency [9] | Potency [10] | outcome [11] | outcome [12] | outcome [19] | Potency [14] | outcome [15] | Potency [16] | outcome [18]

O=C1c2ccccc2C(=O)c2ccccc21
active: Potency [14] 3.66 µM
inactive: cytotoxicity increase [1] 6.55% [at 15.8 µM] | cytotoxicity [2] 5.37% [at 15.8 µM] | cytotoxicity increase [3] 7.1% [at 15.8 µM] | cytotoxicity increase [4] 6.23% [at 15.8 µM] | activity change, negative = cytotoxic [5] 1.58% [at 15.8 µM] | activity change, negative = cytotoxicity [6] 20.7% [at 15.8 µM] | activity change, negative = cytotoxicity [7] 16.6% [at 15.8 µM] | activity change [8] 5.38% [at 15.8 µM, stronger effect = higher value] | activity change, negative = cytotoxicity [9] 6.06% [at 15.8 µM] | cytotoxicity increase [10] 19.4% [at 15.8 µM] | activity change, negative = cytotoxicity [11] 0.424% [at 19 µM] | viability change, negative = cytotoxic [12] 3.34% [at 19 µM] | activity change, negative = inhibition [13] 34.1% [at 19 µM] | outcome [19] | activity change, negative = cytotoxicity [15] -0.295% [at 19 µM] | viability change, negative = cytotoxic [16] 1.77% [at 19 µM] | activity change [18] 1.5% [at 18.9 µM]

O=C(Nc1ccccc1)c1ccccc1I
inactive: Potency [1] | outcome [2] | Potency [3] | Potency [4] | Potency [5] | Potency [6] | Potency [7] | Potency [8] | Potency [9] | Potency [10] | outcome [11] | outcome [12] | Potency [20] | Potency [13] | outcome [15] | Potency [16] | outcome [18]

CC(=O)[C@H]1CC[C@H]2[C@@H]3CC[C@H]4C[C@H](O)CC[C@]4(C)[C@H]3C(=O)C[C@]12C
inactive: Potency [1] | outcome [2] | Potency [3] | Potency [4] | Potency [5] | Potency [6] | Potency [7] | Potency [8] | Potency [9] | Potency [10] | outcome [11] | outcome [12] | Potency [13] | outcome [19] | Potency [14] | outcome [15] | Potency [16] | outcome [18]

N#CC(O)c1ccccc1 (stereo unspecified)
inactive: Potency [1] | outcome [2] | Potency [3] | Potency [4] | Potency [5] | Potency [6] | Potency [7] | Potency [8] | Potency [10] | outcome [11] | outcome [12] | Potency [14] | outcome [15] | Potency [16] | Potency [17]

O=C(O)c1ccc2[nH]cc(CCCCN3CC=C(c4ccccc4)CC3)c2c1
inactive: Potency [1] | outcome [2] | Potency [3] | Potency [4] | Potency [5] | Potency [6] | Potency [7] | Potency [8] | Potency [9] | outcome [11] | outcome [12] | Potency [20] | Potency [13] | outcome [19] | Potency [14] | outcome [15] | Potency [16] | Potency [17] | outcome [18]

CC(=O)CCc1ccc2c(c1)OCO2
inactive: Potency [1] | outcome [2] | Potency [3] | Potency [4] | Potency [5] | Potency [6] | Potency [7] | Potency [8] | Potency [9] | outcome [11] | outcome [12] | Potency [13] | Potency [14] | outcome [15] | Potency [16] | Potency [17]

COP(N)(=S)Oc1ccccc1C(=O)OC(C)C (stereo unspecified)
inactive: Potency [1] | outcome [2] | Potency [3] | Potency [4] | Potency [5] | Potency [6] | Potency [7] | Potency [8] | Potency [9] | Potency [10] | outcome [12] | Potency [20] | Potency [13] | Potency [14] | outcome [15] | Potency [16] | Potency [17] | outcome [18]

COc1cc2c(cc1OC)[C@@]13CCN4CC5=CCO[C@H]6CC(=O)N2[C@H]1[C@H]6[C@H]5C[C@H]43
inactive: Potency [1] | outcome [2] | Potency [3] | Potency [4] | Potency [5] | Potency [6] | Potency [7] | Potency [8] | Potency [9] | Potency [10] | outcome [12] | Potency [13] | outcome [19] | Potency [14] | outcome [15] | outcome [18]

COC(=O)c1ccccc1S(=O)(=O)NC(=O)Nc1nc(C)cc(C)n1
inactive: Potency [1] | outcome [2] | Potency [3] | Potency [4] | Potency [5] | Potency [6] | Potency [7] | Potency [8] | Potency [9] | Potency [10] | outcome [11] | outcome [12] | Potency [14] | outcome [15] | Potency [16] | Potency [17] | outcome [18]

CCOP(=S)(OCC)Oc1nc(Cl)n(C(C)C)n1
inactive: Potency [1] | outcome [2] | Potency [3] | Potency [4] | Potency [5] | Potency [6] | Potency [7] | Potency [8] | Potency [9] | Potency [10] | outcome [12] | Potency [13] | Potency [14] | outcome [15] | Potency [16] | Potency [17] | outcome [18]

CCOC(=O)C1(c2ccccc2)CCN(CCc2ccc(N)cc2)CC1
inactive: Potency [1] | outcome [2] | Potency [3] | Potency [4] | Potency [5] | Potency [6] | Potency [7] | Potency [8] | Potency [9] | outcome [11] | outcome [12] | Potency [20] | Potency [13] | Potency [14] | outcome [15] | Potency [16] | Potency [17] | outcome [18]

O=C(Oc1ccc(Br)cc1)N1CCN2CCC1CC2
inactive: Potency [1] | outcome [2] | Potency [3] | Potency [4] | Potency [5] | Potency [6] | Potency [7] | Potency [8] | Potency [9] | Potency [10] | outcome [12] | Potency [13] | Potency [14] | outcome [15] | Potency [16] | Potency [17] | outcome [18]
